Reference: the supplement of paper PMC10127200
Counter-ions that a name gives are not always drawn.

How the values were obtained:
Assay in all cases: Euclidean distance of Cell Painting phenotypic profile (signed KS, 77 features) to DMSO centroid (dimensionless distance); 5 or 10 uM (library dependent); higher = stronger phenotypic change vs DMSO (phenoactivity)
Conditions in all cases: 48 h
786-O = tested on: 786-O
Procedure, shortened: (§1)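 Phenoactivity is defined as the Euclidean distance from a compound profile to the median vehicle profile. Each profile comprised 77 Harmony features, scored as signed Kolmogorov-Smirnov statistics versus same-plate vehicle wells, then plate-position corrected, correlation-weighted and replicate-averaged at the top dose. Five cancer lines and one healthy fibroblast line were exposed to library compounds for 48 h at 10 or 5 uM (0.1% DMSO final).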

A549 = tested on: A549
Procedure, shortened: as §1

DU145 = tested on: DU145
Procedure, shortened: as §1

FB = tested on: FB
Procedure, shortened: as §1

HEPG2 = tested on: HEPG2
Procedure, shortened: as §1

OVCAR4 = tested on: OVCAR4
Procedure, shortened: as §1

CC(C)Cc1ccc([C@@H](C)C(=O)NS(C)(=O)=O)cc1 [Reparixin (Repertaxin)]
Euclidean distance (786-O): 1.16
Euclidean distance (A549): 0.942
Euclidean distance (DU145): 0.933
Euclidean distance (FB): 1.09
Euclidean distance (HEPG2): 1.25
Euclidean distance (OVCAR4): 1.04

CCCCCCCCCC(=O)N[C@H]1[C@H](Oc2c3cc4cc2Oc2ccc(cc2Cl)[C@@H](O[C@@H]2O[C@H](CO)[C@@H](O)[C@H](O)[C@H]2NC(C)=O)[C@@H]2NC(=O)[C@H](NC(=O)[C@@H]4NC(=O)[C@H]4NC(=O)[C@@H](Cc5ccc(c(Cl)c5)O3)NC(=O)[C@H](N)c3ccc(O)c(c3)Oc3cc(O)cc4c3)c3ccc(O)c(c3)-c3c(OC4O[C@H](CO)[C@@H](O)[C@H](O)[C@@H]4O)cc(O)cc3[C@@H](C(=O)O)NC2=O)O[C@H](CO)[C@@H](O)[C@@H]1O (some centres undefined) [Teicoplanin]
Euclidean distance (786-O): 1.09
Euclidean distance (A549): 1.18
Euclidean distance (DU145): 0.773
Euclidean distance (FB): 0.777
Euclidean distance (HEPG2): 1.39
Euclidean distance (OVCAR4): 1.07

CCCC1O[C@@H]2C[C@H]3[C@@H]4CCC5=CC(=O)C=C[C@]5(C)[C@H]4[C@@H](O)C[C@]3(C)[C@]2(C(=O)CO)O1 (some centres undefined) [Budesonide]
Euclidean distance (786-O): 3.14
Euclidean distance (A549): 1.89
Euclidean distance (DU145): 2.06
Euclidean distance (FB): 3.49
Euclidean distance (HEPG2): 2.09
Euclidean distance (OVCAR4): 2.47

COc1cc(NS(=O)(=O)c2ccc(N)cc2)ncn1 [Sulfamonomethoxine]
Euclidean distance (786-O): 0.83
Euclidean distance (A549): 0.926
Euclidean distance (DU145): 0.778
Euclidean distance (FB): 0.916
Euclidean distance (HEPG2): 0.669
Euclidean distance (OVCAR4): 1.12

N#Cc1ccnc(N2C(=O)CC[C@H]2C(=O)N(c2cncc(F)c2)[C@H](C(=O)NC2CC(F)(F)C2)c2ccccc2Cl)c1 [Ivosidenib (AG-120)]
Euclidean distance (786-O): 0.973
Euclidean distance (A549): 0.609
Euclidean distance (DU145): 1.95
Euclidean distance (FB): 1.1
Euclidean distance (HEPG2): 0.986
Euclidean distance (OVCAR4): 1.55

N.N.O=C([O-])C[O-].[Pt+2] [Nedaplatin]
Euclidean distance (786-O): 3.19
Euclidean distance (A549): 2.86
Euclidean distance (DU145): 4.02
Euclidean distance (FB): 3.24
Euclidean distance (HEPG2): 2.92
Euclidean distance (OVCAR4): 2.99

c1ccc2c(c1)CCCC2C1=NCCN1 (centres undefined) [Tetrahydrozoline HCl]
Euclidean distance (786-O): 0.978
Euclidean distance (A549): 0.966
Euclidean distance (DU145): 0.786
Euclidean distance (FB): 0.944
Euclidean distance (HEPG2): 0.601
Euclidean distance (OVCAR4): 1.78

COC(=O)[C@]12CCC(C)(C)C[C@H]1[C@H]1C(=O)C=C3[C@@]4(C)C=C(C#N)C(=O)C(C)(C)[C@@H]4CC[C@@]3(C)[C@]1(C)CC2 [Bardoxolone Methyl]
Euclidean distance (786-O): 5.4
Euclidean distance (A549): 5.71
Euclidean distance (DU145): 5.63
Euclidean distance (FB): 2.1
Euclidean distance (HEPG2): 4.01
Euclidean distance (OVCAR4): 6.33

CCc1cc(C(N)=S)ccn1 [Ethionamide]
Euclidean distance (786-O): 1.19
Euclidean distance (A549): 0.608
Euclidean distance (DU145): 1.03
Euclidean distance (FB): 0.853
Euclidean distance (HEPG2): 2.13
Euclidean distance (OVCAR4): 1.4

O=C(c1ccccc1)c1ccc2n1CCC2C(=O)O (centres undefined) [Ketorolac]
Euclidean distance (786-O): 1.49
Euclidean distance (A549): 1.29
Euclidean distance (DU145): 0.701
Euclidean distance (FB): 0.977
Euclidean distance (HEPG2): 0.545
Euclidean distance (OVCAR4): 1.06

COc1cc(N2CCN(C)CC2)ccc1Nc1nccc(-c2cn(C)c3cnccc23)n1
Euclidean distance (786-O): 2.55
Euclidean distance (A549): 1.56
Euclidean distance (DU145): 1.34
Euclidean distance (FB): 2.68
Euclidean distance (HEPG2): 1.53
Euclidean distance (OVCAR4): 2.69

O=c1[nH]cnc2c1ncn2[C@@H]1O[C@H](CO)[C@@H](O)[C@H]1O [Inosine]
Euclidean distance (786-O): 1.3
Euclidean distance (A549): 0.799
Euclidean distance (DU145): 0.639
Euclidean distance (FB): 0.936
Euclidean distance (HEPG2): 0.417
Euclidean distance (OVCAR4): 1.3

O=C(NOC[C@H](O)CO)c1ccc(F)c(F)c1Nc1ccc(I)cc1F
Euclidean distance (786-O): 3.1
Euclidean distance (A549): 2.57
Euclidean distance (DU145): 3.66
Euclidean distance (FB): 3.5
Euclidean distance (HEPG2): 2.03
Euclidean distance (OVCAR4): 2.63

Nc1nc(Nc2ccc(S(N)(=O)=O)cc2)nn1C(=O)c1c(F)cccc1F
Euclidean distance (786-O): 1.27
Euclidean distance (A549): 1.64
Euclidean distance (DU145): 1.5
Euclidean distance (FB): 0.817
Euclidean distance (HEPG2): 1.7
Euclidean distance (OVCAR4): 1.05

COC(=O)C1=C(C)NC(C)=C(C(=O)OCCN2CCN(C(c3ccccc3)c3ccccc3)CC2)C1c1cccc([N+](=O)[O-])c1 (centres undefined) [Manidipine 2HCl]
Euclidean distance (786-O): 1.93
Euclidean distance (A549): 2.35
Euclidean distance (DU145): 1.3
Euclidean distance (FB): 1.11
Euclidean distance (HEPG2): 1.84
Euclidean distance (OVCAR4): 1.95

CC(NCCc1ccc(O)cc1)C(O)c1ccc(O)cc1 (centres undefined) [Ritodrine HCl]
Euclidean distance (786-O): 1.08
Euclidean distance (A549): 0.752
Euclidean distance (DU145): 0.998
Euclidean distance (FB): 1.01
Euclidean distance (HEPG2): 0.393
Euclidean distance (OVCAR4): 0.728

O=C1CN2Cc3c(ccc(Cl)c3Cl)N=C2N1 [Anagrelide HCl]
Euclidean distance (786-O): 0.871
Euclidean distance (A549): 0.869
Euclidean distance (DU145): 0.905
Euclidean distance (FB): 1.18
Euclidean distance (HEPG2): 1.01
Euclidean distance (OVCAR4): 1.53

CCCN[C@H]1CCc2nc(N)sc2C1 [Pramipexole]
Euclidean distance (786-O): 1.54
Euclidean distance (A549): 0.915
Euclidean distance (DU145): 1.04
Euclidean distance (FB): 0.837
Euclidean distance (HEPG2): 0.869
Euclidean distance (OVCAR4): 1.19

COc1ccc(C[C@@H]2c3cc(OC)c(OC)cc3CC[N@+]2(C)CCC(=O)OCCCCCOC(=O)CC[N@@+]2(C)CCc3cc(OC)c(OC)cc3[C@H]2Cc2ccc(OC)c(OC)c2)cc1OC [Cisatracurium Besylate]
Euclidean distance (786-O): 1.42
Euclidean distance (A549): 0.822
Euclidean distance (DU145): 0.815
Euclidean distance (FB): 1.11
Euclidean distance (HEPG2): 1.11
Euclidean distance (OVCAR4): 1.35

CC(C)(C)NC(=O)[C@@H]1CN(Cc2cccnc2)CCN1C[C@@H](O)C[C@@H](Cc1ccccc1)C(=O)N[C@H]1c2ccccc2C[C@H]1O [Indinavir Sulfate]
Euclidean distance (786-O): 0.896
Euclidean distance (A549): 0.551
Euclidean distance (DU145): 0.801
Euclidean distance (FB): 0.953
Euclidean distance (HEPG2): 0.739
Euclidean distance (OVCAR4): 1.27

COc1cc(NS(C)(=O)=O)ccc1Nc1c2ccccc2nc2ccccc12 [Amsacrine hydrochloride]
Euclidean distance (786-O): 3.5
Euclidean distance (A549): 3.49
Euclidean distance (DU145): 4.13
Euclidean distance (FB): 3.04
Euclidean distance (HEPG2): 3.28
Euclidean distance (OVCAR4): 3.46

CN1CCC(CNc2ccc3ncc(-c4cccc(OC(F)(F)F)c4)n3n2)CC1 [SGI-1776 free base]
Euclidean distance (786-O): 2.39
Euclidean distance (A549): 3.26
Euclidean distance (DU145): 1.73
Euclidean distance (FB): 3.26
Euclidean distance (HEPG2): 4
Euclidean distance (OVCAR4): 1.54

CCCCC1=NC2(CCCC2)C(=O)N1Cc1ccc(-c2ccccc2S(=O)(=O)Nc2noc(C)c2C)c(COCC)c1
Euclidean distance (786-O): 1.6
Euclidean distance (A549): 0.599
Euclidean distance (DU145): 1.01
Euclidean distance (FB): 0.872
Euclidean distance (HEPG2): 0.445
Euclidean distance (OVCAR4): 0.927

COc1ccc(-c2cc(=O)c3c(OC)c(OC)c(OC)c(OC)c3o2)cc1OC [Nobiletin]
Euclidean distance (786-O): 0.695
Euclidean distance (A549): 0.706
Euclidean distance (DU145): 1
Euclidean distance (FB): 0.95
Euclidean distance (HEPG2): 1.47
Euclidean distance (OVCAR4): 0.897
